Source: PubChem BioAssay (National Center for Advancing Translational Sciences (NCATS))
HT1080 IDH1KD tx: HT-1080 IDH1 knockdown cell toxicity (counter line); HT-1080 IDH1 knockdown viability, ATP luminescence, 48 h; Potency, µM (doses to about 46.1 µM), for inactives: top-dose activity, negative = toxicity, actives largely listed as cytotoxic; 360,000 compounds, 2% hits;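 also: potency is read from the fitted curve at half-maximal effect; 0% = DMSO wells and -100% = cell-free medium wells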
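Viability of IDH1-knockdown HT-1080 fibrosarcoma cells was assessed by CellTiter-Glo after 48 h at 37 °C with titrated compound; concentration-effect curves were classified by fit quality and response size.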
12-LOX inh: blocks human arachidonate 12S-lipoxygenase. purified 12hLO, xylenol orange hydroperoxide absorbance. AID 1671190. Potency, µM (titrated, usually from 108 µM), for inactives: at the highest dose activity change, negative = inhibition, hits mostly inhibitors. 580,000 compounds, 1.1% hits; also: potency is read from the fitted curve at half-maximal effect
Target sequence (P18054 whole entry, looked up): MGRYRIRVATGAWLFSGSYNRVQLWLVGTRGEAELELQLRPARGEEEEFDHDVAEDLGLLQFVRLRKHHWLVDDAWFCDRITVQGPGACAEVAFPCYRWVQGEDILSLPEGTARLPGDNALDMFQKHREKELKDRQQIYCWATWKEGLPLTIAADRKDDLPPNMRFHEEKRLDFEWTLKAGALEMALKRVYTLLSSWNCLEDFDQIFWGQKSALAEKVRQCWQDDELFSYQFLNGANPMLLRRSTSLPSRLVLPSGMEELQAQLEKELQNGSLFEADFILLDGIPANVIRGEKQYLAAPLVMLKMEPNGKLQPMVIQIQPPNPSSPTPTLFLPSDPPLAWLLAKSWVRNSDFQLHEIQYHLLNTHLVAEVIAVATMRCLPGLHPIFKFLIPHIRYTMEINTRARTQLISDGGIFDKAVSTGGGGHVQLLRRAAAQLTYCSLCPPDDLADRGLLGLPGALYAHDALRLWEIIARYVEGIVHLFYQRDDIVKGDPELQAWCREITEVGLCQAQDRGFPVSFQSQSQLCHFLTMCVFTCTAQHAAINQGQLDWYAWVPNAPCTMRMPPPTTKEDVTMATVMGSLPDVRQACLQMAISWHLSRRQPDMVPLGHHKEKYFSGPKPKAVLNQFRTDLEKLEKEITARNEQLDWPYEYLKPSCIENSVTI
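Purified human 12hLO (150 nM final) in 25 mM Hepes, 0.01% Triton X-100, pH 7.0 was preincubated 15 min at room temperature with compound. Then 40 uM arachidonic acid was added, 30 min. Hydroperoxide was read by Fe-XO absorbance ratio 573/405 nm.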
DT40 TDP1 no CPT: qHTS for Inhibitors of human tyrosyl-DNA phosphodiesterase 1 (TDP1): qHTS in cells in absence of CPT; DT40 Tdp1-/- hTDP1 cells, no CPT, ATP luminescence, 48 h; Potency, µM (top dose mostly 46.2 µM), without a hit: at the top dose activity change, negative = growth inhibition, actives largely listed as inhibitors; 420,000 compounds, 15% hits; also: potency is read from the fitted curve at half-maximal effect; nearly all actives have a fitted effect of over 55% in size
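Camptothecin absent (DMSO only). Human TDP1-complemented DT40 knockout cells, 400 cells/well, 37 °C for minimum 48 hr; ATP measured via CellTiter-Glo, 30 min dark incubation, luminescence.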
DT40 TDP1 CPT: growth inhibition of DT40 Tdp1-/-;hTDP1 cells with camptothecin (screen for TDP1 inhibitors); chicken DT40 Tdp1-/-;hTDP1 cells + 20 nM CPT, ATP luminescence, 48 h; Potency, µM (highest dose often 46.2 µM), without a hit: at the highest dose activity change, negative = growth inhibition, actives largely listed as inhibitors; 420,000 compounds, 12% hits; also: potency is read from the fitted curve at half-maximal effect; nearly all actives have a fitted effect of over 55% in size
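Chicken DT40 Tdp1-/- cells stably complemented with human TDP1 were seeded at 400 cells/well in medium containing 20 nM camptothecin, exposed to pin-transferred compounds, and grown at 37 °C for at least 48 hr. Viability was read as ATP luminescence.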
IL1B secr inh: inflammasome signaling inhibition, IL-1 beta readout; activity change, % at 57.5 µM; AID 743279; 360,000 compounds, 4.7% hits; THP-1 LPS/ATP IL-1B secretion, AlphaLISA, 16 h; active compounds read low; in the data active = activity change below about -50%; inconclusive = mostly about -30% to -49%
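Secreted IL-1B measured by AlphaLISA bead assay after 16 h compound exposure of THP-1 cells; compounds (final up to 57.5 uM) added 1 h before LPS (250 ng/mL) and ATP (1.25 mM) stimulation; lower signal means less secretion.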
HT1080-NT tox: kills 2HG-producing HT-1080-NT fibrosarcoma cells | HT-1080-NT fibrosarcoma viability, CellTiter-Glo ATP luminescence, 48 h | Potency, µM (titrated, usually from 46.1 µM), for the others: at the highest dose activity, negative = less viability, actives largely listed as cytotoxic | 360,000 compounds, 1.6% hits | AID 686970;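 also: NT is the 2HG producing partner of a matched IDH1 knockdown line; potency is read from the fitted curve at half-maximal effect; 0% = DMSO-treated cells and -100% = media-only wells without cells; nearly all actives have a fitted effect of over 55% in size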
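HT-1080-NT fibrosarcoma cells (2HG-overproducing), 750 cells/well in RPMI with 5% FBS, dosed after 2 h and incubated 48 h at 37C. CellTiter-Glo luminescence normalized to DMSO and no-cell wells; concentration-response curves fitted and classed.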
An asterisk follows results filed as active; ? = inconclusive; · = no result shown; [ ] = dose if it differs, or a comment. The sample as a whole holds a higher share of hits than the screen did. Unless noted, calls follow the shape of the dose curve; as a rule, active = well fitted curve in the direction sought with a large enough effect; inconclusive = small, poorly fitted or top-dose-only effect, or another doubt; inactive = no such curve, though single readings can be large; an effect the other way counts as inactive or inconclusive. Unless noted, % is scaled to controls: 0 for no effect and ±100 for the full control effect.

SMILES | HT1080 IDH1KD tx | 12-LOX inh | DT40 TDP1 no CPT | DT40 TDP1 CPT | IL1B secr inh | HT1080-NT tox
Cc1cc(NC(=O)Cn2c(=O)oc3cc(S(=O)(=O)N4CCCC4)ccc32)ccc1Br | · | 4.0% | 14.6µM* | 20.6µM* | · | ·
Nc1nc(CN2CCC(O)CC2)nc2ccccc12 | · | -26.8% | · | · | · | ·
CC1(C)Cc2c(C#N)c(Nc3ccccc3)n3c(SCC(=O)Nc4ccccc4)nnc3c2CO1 | · | 20.6% | · | · | · | ·
O=C(NCCCNc1ccc(C(F)(F)F)cc1[N+](=O)[O-])c1cc(F)c(F)cc1Cl | ? | 0.0% | 18.4µM* | ? | -22.4 | ?
COC(=O)C1=C(C)N(Cc2ccccc2)C(=S)N[C@H]1c1ccc(Br)cc1 | -18.7% | 44.7µM* | -18.5% | ? | -15.5 | -7.2%
Cc1ccc2ncnc(Nc3ccccc3)c2c1 | -2.8% | 1.5% | ? | -22.1% | -3.0 | -1.7%
COC(=O)C(C(C)C)N(Cc1cc(OC)cc(OC)c1)S(=O)(=O)CCl (stereo not given) | 3.2% | -14.9% | 20.6µM* | 16.4µM* | 16.2 | 6.3%
CCn1ncc(Cl)c1C(=O)NC(=S)Nc1c(C)cc(C)cc1[N+](=O)[O-] | 2.1% | -11.4% | 23.1µM* | ? | -19.6 | -3.8%
CC1=C[C@@H](CNS(=O)(=O)c2ccccc2)[C@H](C(C)C)C[C@H]1CC(=O)NCCN(C)C | · | 21.4% | · | · | · | ·
CC(C)CCn1c(NCCc2ccccc2)nc2c1c(=O)n(C)c(=O)n2C | ? | 5.3%[57.4 µM] | 20.6µM* | 13µM* | -28.7 | -29.9%
O=C(O)c1cccc(C2CCCN(C(=O)Cc3cc(F)c(F)c(F)c3)C2)c1 (stereo not given) | · | -4.5% | · | · | · | ·
CCOC(=O)[C@@H]1[C@H]2COc3cc(OC)ccc3[C@@H]2N2C(=O)N(c3ccc(OC)cc3)C(=O)[C@]12C | 19.2% | 2.9% | -24.0% | -4.9% | -14.1 | 0.0%
COc1ccccc1/C=C1\S/C(=N/NC(=O)c2cccc(Br)c2)NC1=O | ? | 2.3% | 20.6µM* | ? | -13.2 | ?
Cc1ccc(N/N=C/c2ccc(N3CCOCC3)cc2)cc1C | 4.1% | 8.91µM* | ? | 23.1µM* | -11.5 | -2.8%
CN(Nc1cccc(Cl)c1)c1cccc(Cl)c1 | ? | 31.6µM* | ? | ? | -11.3 | -24.6%
COc1ccccc1N1CCN(C(=O)c2ccc3c(Cl)c4c(nc3c2)CCCC4)CC1 | ? | · | ? | ? | -87.1* | ?
C=C(C)Cn1c(N2CCN(CC(=O)OCC)CC2)nc2c1c(=O)[nH]c(=O)n2C | · | 0.0% | · | · | · | ·
COc1cccc(/C=N/NC(=O)c2[nH]c(C)c(C(=O)N/N=C/c3cccc(OC)c3)c2C)c1 | -14.2% | -4.1% | ? | ? | -22.6 | -10.2%
C(=C\c1ccccc1)/CN1CCN(C(CCc2ccccc2)c2nnnn2C2CCCCC2)CC1 (stereo not given) | ? | ? | ? | ? | -21.7 | ?
Cc1ccc(C(=O)NC2CCCc3ccccc32)cc1[N+](=O)[O-] (stereo not given) | 13µM* | -19.0% | 14.6µM* | ? | -18.4 | ?
COc1ccccc1CCNC(=O)CCc1c(C)c2cc3c(C)coc3c(C)c2oc1=O | · | -19.8% | ? | ? | · | ·
O=C(Nc1cccc(Cl)c1N1CCOCC1)c1ccc(Br)o1 | -2.1% | 0.0% | 10.3µM* | 10.3µM* | -1.8 | -0.7%
O=S(=O)(Nc1ccc(O)c2ccccc12)c1ccc(F)cc1 | -15.9% | ? | 9.2µM* | 11.6µM* | 15.8 | -17.0%
CC1CCN(CC2CCCCN2)CC1 (stereo not given) | · | -3.4% | · | · | · | ·
OCCNCc1cc(Br)ccc1OCc1ccc(Cl)cc1 | 1.7% | -6.5% | 29.1µM* | 20.6µM* | ? | -0.9%
SMILES | HT1080 IDH1KD tx | 12-LOX inh | DT40 TDP1 no CPT | DT40 TDP1 CPT | IL1B secr inh | HT1080-NT tox
CC(C)c1ccc(OCCCCCN2CCOCC2)cc1 | 5.3% | ? | ? | ? | -4.1 | -9.0%
O=C(NCc1cc(F)ccc1F)C1CN(S(=O)(=O)c2cccnc2)CC12CCCCC2 (stereo not given) | · | 16.4% | · | · | · | ·
COc1ccc(NC(=O)NCc2nc(-c3cccc(Cl)c3)oc2C)cc1 | · | 8.8% | · | · | · | ·
CC(=O)Nc1ccc2nc(-c3ccncc3)[nH]c2c1 | 19.9% | 1.8% | -2.9% | -1.5% | -14.8 | 17.6%
O=C1NCC(c2ccccc2)C1C(=O)N/N=C\c1ccc(-c2ccc(Cl)c(Cl)c2)o1 (stereo not given) | ? | -18.2% | ? | ? | -61.2* | ?
CC1(C(=O)Nc2cccc(C(F)(F)F)c2)Cc2c(-c3ccc4c(c3)OCO4)ccnc2O1 (stereo not given) | ? | -17.0% | 18.4µM* | ? | 34.8 | ?
CCOC(=O)c1c(C)oc2ncnc(NCCCN3CCN(c4cc(C)ccc4C)CC3)c12 | · | 0.0% | 4.61µM* | 7.31µM* | · | ·
CC(=O)N1CCN(CC(=O)c2ccc(Br)cc2)CC1 | -4.0% | -26.2% | -20.7% | -21.2% | 26.9 | -9.7%
CC[C@]12c3[nH]c4ccc(Cl)cc4c3CCN1C(=O)[C@@H](CC(=O)NCCN1CCOCC1)C[C@@H]2C(=O)N1CCN(C(=O)c2ccco2)CC1 | 0.3% | -5.9% | -1.6% | -12.0% | -6.7 | 0.0%
Cc1ccc(S(=O)(=O)NCc2ccncc2)cc1C(=O)NCC(C)C | -0.5% | -22.6% | ? | 14.6µM* | 10.1 | -10.1%
CN1CCN(c2oc(-c3cccs3)nc2C#N)CC1 | · | -14.9% | · | · | · | ·
COc1ccc(C2C=C(c3ccccc3)Nc3nc(NC(=O)c4cccc([N+](=O)[O-])c4)nn32)cc1 (stereo not given) | · | -0.4% | ? | ? | · | ·
Cc1cc(OC(=O)c2cccs2)cc(OC(=O)c2cccs2)c1 | · | 6.4% | · | · | · | ·
COC(=O)c1ccc2nc(-c3ccccc3)c(Cc3ccccc3OC)n2c1 | -8.7% | ? | 16.4µM* | 18.4µM* | -10.3 | -2.1%
